High-throughput results from PubChem BioAssay.
aSyn 5UTR act – Activators via SNCA 5'UTR binding, MLPCN. alpha-synuclein 5'UTR reporter, activators screen. activity score, % (tested at 7.5 µM), hits read low. 300,000 compounds, 7.1% hits. AID 1814, 2009; in the data active = activity score below about -60%
Starred values were filed as active, the others as inactive. Only a sample is shown.

SMILES	aSyn 5UTR act
COc1ccc(/C=C/C(=O)Nc2ccccc2C(=O)NCC(c2ccc(OC)cc2)N(C)C)cc1 (configuration not stated)	-80*
N#Cc1ccsc1NC(=O)COC(=O)c1ccc2ccccc2c1	-203*
Cc1ccc2[nH]c(=O)c(C3C(C#N)=C(N)Oc4c3ccc3cccnc43)cc2c1 (configuration not stated)	75
CC(C)COc1ccc(C(=O)Nc2ccc(NC(=O)c3ccco3)c(Cl)c2)cc1	-149*
Cc1nn(-c2ccccc2)c2sc(C(=O)N3CCOCC3)cc12	-87*
O=C(Nc1ccccc1C(F)(F)F)c1cc(-c2cccc(O)c2)on1	-142*
O=[N+]([O-])c1ccccc1-c1ccc(C(=S)N2CCCCC2)o1	-107*
CCOc1c2ccc(C(=O)NCCc3cccs3)cc2nn1CC	-130*
CCOc1ccccc1C1CC(=O)Nc2cc3c(cc21)OCCO3 (configuration not stated)	92
CCOC(=O)c1c(C)[nH]c(C(=O)C(C)Sc2ccc(Cl)cc2)c1C (configuration not stated)	-97*
NC(=Nc1ccc(Br)cc1)c1ccccc1	-75*
Cc1cc2nc(-c3ccc(SCC(=O)N4CCc5ccccc54)nc3)[nH]c2cc1C	-220*
CC(=O)Oc1ccccc1-c1nc(C)nc(N(C)C(C)=O)n1	-70*
CCCCNC(=O)Cn1nc([N+](=O)[O-])c([N+](=O)[O-])c1C	-138*
O=C(c1cc2cc(Cl)ccc2[nH]1)N1CCCCC1	-85*
COc1ccc(/C=N/N=C2/SCC(=O)N2Cc2ccccc2)cc1	-170*
O=C1NC(c2ccc3c(c2)OCO3)Nc2ccccc21 (configuration not stated)	-180*
Cc1ccnc(NC(=O)CCCc2ccccc2)c1	-182*
Cc1occc1C(=O)Nc1ccc(OCc2ccccc2)cc1	-147*
CCC(=O)NCCc1nc2cc(NC(=O)c3ccc(OC)cc3)ccc2n1C	-119*
CC(=O)Nc1nc(-c2ccc(Cl)cc2)nc(C)c1C(C)=O	-111*
O=C1c2ccccc2-c2nc3ccccc3cc21	-114*
C/C(=N/NC(=O)c1ccco1)c1ccc(NC(=O)c2ccc(F)cc2)cc1	-109*
O=C1CN(c2nc(-c3cccs3)nc3sc4c(c23)CCCC4)CCN1	-109*
CCc1ccc(C(=O)CN2CCSC2=N)cc1	-109*
SMILES	aSyn 5UTR act
CCN(CC)CCCNc1nc2cc(OC)c(OC)cc2c2nc(-c3ccccc3)nn12	-76*
CCC1CSC(Nc2ccc(C(=O)/C=C/c3ccc(Oc4ccccc4)cc3)cc2)=N1 (configuration not stated)	-88*
COC(=O)/C(=C/c1ccc2c(c1)c1ccccc1n2C)NC(=O)c1ccccc1	-68*
CN(C)c1ccc(P(=O)(Nc2ccc([N+](=O)[O-])cc2)N2CCOCC2)c(NC(=O)c2cccs2)c1 (configuration not stated)	-66*
COc1ccccc1NC(=O)c1ccc2c(c1)OCO2	-125*
CC(C)NC(=O)c1cc(-c2ccc(Br)cc2)on1	-124*
CCOC(=O)c1cnc2c(-c3ccc(Cl)cc3)cnn2c1C	-98*
O=C(CO/N=C/c1ccccc1O)N1CCc2ccccc21	-67*
Cc1ccc(C2(c3ccc(C)cc3)CC2C(=O)Nc2ccc([N+](=O)[O-])cc2O)cc1 (configuration not stated)	67
c1cncc(-c2nc3ccccc3s2)c1	-148*
Cc1cccc(/C=C2\CCC(=C3SCCCS3)C2=O)c1	85
CCC(=O)Nc1cc2nn(-c3ccc(C)cc3)nc2cc1C	80
O=C(N/N=C/c1ccc([N+](=O)[O-])o1)c1cc2ccccc2o1	66
CCOC(=O)C1CCCCN1C(=O)CCc1c(C)nc2ncnn2c1C (configuration not stated)	61
O=C(Nc1ccc2c(c1)CCC2)c1c(F)cccc1Cl	-159*
COCc1cc(=O)n2[nH]c(-c3cccc(Br)c3)cc2n1	-75*
CC(=O)c1ccc(NC(=O)c2ccc3snnc3c2)cc1	-119*
CN(C)c1cccc(C(=O)Nc2ccc3nc4n(c(=O)c3c2)CCCCC4)c1	-81*
CCOC(=O)c1ccc2nc(NC(=O)c3cccs3)sc2c1	-105*
CN(C)CCNc1oc(/C=C/c2ccccc2)nc1C#N	-98*
CC(C)c1nnc(NC(=O)COc2ccccc2[N+](=O)[O-])s1	-154*
CCC(CC)NC(=O)c1cc2c(C)nn(Cc3ccccc3Cl)c2s1	71
Cc1[nH]nc(SCC(=O)N2CCCCC2)c1[N+](=O)[O-]	-92*
CCN(CC)CCn1c(=N)n(CCOc2ccccc2)c2ccccc21	-93*
Cc1ccc(N=Nc2cc(C)ccc2O)c(C)c1	-215*
SMILES	aSyn 5UTR act
CC(=O)c1ccc(Oc2ccc(C(C)=O)cc2)cc1	-96*
Clc1ccccc1CSc1ncn(-c2ccccc2)n1	-185*
[O-][n+]1onc2c3ccnnc3ccc21	-119*
CCCCCCN1C=CC(=C2C(=O)c3ccccc3C2=O)C=C1	107
COc1ccccc1NC(CC(=O)c1ccccc1)C(=O)OCC(=O)c1ccc(Br)cc1 (configuration not stated)	-130*
Cc1ccc(OCCn2c(=O)sc3ccccc32)cc1	-115*
Cc1ccc(/C=C/C(=O)Nc2ncc(C)s2)o1	-207*
CCc1nnc(NC(=O)c2sc3nc4c(cc3c2N)CCCCCC4)s1	-75*
CC(C)C(O)C1CCN(Cc2nc(-c3cccs3)no2)CC1 (configuration not stated)	-108*
COc1cccc(-c2nc(-c3ccc(C(=O)O)cc3)no2)c1	-96*
O=Nc1c(-c2ccccc2)cc2ccccn12	-211*
CCOC(=O)/C(C#N)=C/N=c1ccc(C)cn1C	-88*
O=C(CCCc1ccccc1)Nc1ccccc1[N+](=O)[O-]	-112*
COc1cc(CNCc2ccccn2)ccc1OCc1ccc(Cl)cc1	-66*
Cc1ccsc1/C=N/n1cnc2sc(C)c(C)c2c1=O	-101*
CC1CCc2c(C(=O)Nc3ccccn3)csc2C1 (configuration not stated)	-116*
CN(C)CCCN(C(=O)c1ccco1)c1nc(-c2ccc(Cl)cc2)cs1	-75*
Cc1nc(NC(=O)c2cc3ccccc3o2)ccc1Br	-160*
CCOc1ccc2oc(C(=O)Nc3cc(C)ccn3)c(C)c2c1	-67*
CC(C)CSc1nc2ccccc2[nH]1	-95*
Cc1ccc(-c2csc(NC(=O)CSc3nc(C)cc(=O)[nH]3)n2)cc1	-115*
CN(C)c1ccc(C(=O)c2ccc(N(C)C)c3ccccc23)cc1	89
O=C(NCCSc1ccccc1)c1cncc(Br)c1	-132*
c1ccc2[nH]c(CSc3nccs3)nc2c1	-79*
CC(=O)Nc1sc(C)c(C)c1C(=O)OCC(=O)N(CC(C)C)c1c(N)n(Cc2ccccc2)c(=O)[nH]c1=O	77
SMILES	aSyn 5UTR act
O=C(CCN1C(=O)/C(=C\C=C\c2ccccc2)SC1=S)Nc1ccc(C(=O)O)cc1	-69*
CC1CCN(c2ccc(C(=O)NCc3cccs3)cn2)CC1	-106*
Cc1cc(-c2nnc(CSc3nnc(NC(=O)c4ccc(C(C)(C)C)cc4)s3)o2)ccc1[N+](=O)[O-]	-110*
COc1ccnc(Oc2ccc(C)cc2)c1C#N	-81*
COc1ccc(-c2cc3ccccc3oc2=O)cc1NC(=O)c1ccc(Br)o1	-94*
CS(=O)(=O)N1CCc2cc(C(=O)Nc3ccc(Cl)cc3)ccc21	-138*
O=C(/C=C/c1c[nH]c2ccccc12)c1cccc2ccccc12	-95*
CCN1CCN(c2ccc(NC(=O)c3ccc(F)cc3)cc2Cl)CC1	-94*
CC(=O)[C@@]1(O)C(C)CC2C3C=C(C)C4=Cc5c(cnn5-c5ccccc5)C[C@]4(C)C3C(O)C[C@@]21C (some centres not stated)	81
Cc1ccc(Cn2ccnc2C(=O)Nc2ccccc2)cc1	-156*
CSc1nc(-c2ccc(Cl)cc2)nn1S(=O)(=O)c1ccc(Cl)cc1	-74*
O=C(NCc1ccco1)c1ccc2ccccc2c1	-64*
